# According to PubChem BioAssay (EPA / NIEHS):
# Active and inactive are the calls of the source. Rule for the calls: active = hit-call score of the fitted dose curve at least 0.9, where 1 is the maximum; inactive = score below 0.9.
# Read-out: growth arrest and DNA damage 45 (GADD45A), GADD45A (gene 1647)
# Experiment: LTEA_HepaRG_GADD45A: Life Technologies and Expression Analysis (LTEA) Assay for growth arrest and DNA damage 45 (GADD45A) using HepaRG (AID 2283458)
# Conditions: mRNA level, 48 h; actives raise or lower the signal
# Summary of the method: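 Transcript induction or loss, quantified by TaqMan qRT-PCR against three housekeeping genes, is the read-out. HepaRG cells received chemicals for 48 h across eight half-log concentrations from 100 uM in 0.5% DMSO; gain and loss fitted relative to DMSO.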
SMILES,outcome,AC50
CC(=O)OCCOCCOCCOC(C)=O,inactive,
CCCCCCC(=O)OCC,inactive,
CC(C)c1ccc(C(=O)N=C(N)N)cc1S(C)(=O)=O,,0.676 µM (active)
CC1(C)NC(=O)NC1=O,inactive,
Nc1ccc(S(=O)(=O)c2ccc(N)cc2)cc1,inactive,
C[C@]12C=CC(=O)C=C1CC[C@@H]1[C@@H]2C(=O)C[C@@]2(C)[C@H]1CC[C@]2(O)C(=O)CO,inactive,
CCCCCCCCCCO,inactive,

# Read-out: Forkhead box O3 (FOXO3), FOXO3 (gene 2309)
# Experiment: LTEA_HepaRG_FOXO3: Life Technologies and Expression Analysis (LTEA) Assay for Forkhead box O3 (FOXO3) using HepaRG (AID 2283459)
# Conditions: mRNA level, 48 h; actives raise or lower the signal
# Summary of the method: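 Gene-expression endpoint: FOXO3 transcript level by qRT-PCR in HepaRG cultures treated 48 h with chemicals up to 100 uM (half-log, 0.5% DMSO vehicle).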
SMILES,outcome,AC50
Cc1nc(C)nc(N2C[C@@H](C)N(c3ccnc([C@@H](C)O)n3)[C@@H](C)C2)n1,inactive,
O=C(O)Cc1ccccc1Nc1c(Cl)cccc1Cl,inactive,
NCCO,inactive,
COc1ccc(S(=O)(=O)N2C(=O)[C@@](c3ccccc3OC)(N3C[C@H](O)C[C@H]3C(=O)N(C)C)c3cc(Cl)ccc32)c(OC)c1,inactive,
O=C(O)CCCCC(=O)O,inactive,
Cc1ccc(C)c(O)c1C,inactive,
Nc1nc(N)c2nc(CNc3ccc(C(=O)N[C@@H](CCC(=O)O)C(=O)O)cc3)cnc2n1,inactive,
CN1CCCC1=O,inactive,
Oc1ccc2ccccc2c1N=Nc1ccccc1,,7.86 µM (active)
CN1CCN(Cc2cc(-c3ccc4[nH]c(=O)oc4c3)co2)[C@@H](c2ccc(F)cc2)C1,inactive,
CCCCC(CC)COC(=O)CC(C(=O)OCC(CC)CCCC)S(=O)(=O)O (stereo not drawn),,79.8 µM (active)
NS(=O)(=O)c1cc2c(cc1Cl)NCNS2(=O)=O,inactive,
CC(=O)C(C)=CC1C(C)=CCCC1(C)C (stereo not drawn),inactive,
CCNc1cccc(C)c1,inactive,
Cc1cccc([N+](=O)[O-])c1C,inactive,
NCC1(Cc2noc(=O)[nH]2)CCCCC1,inactive,
Cc1oc(-c2ccccc2)nc1CCOc1cccc2c1ccn2CCC(=O)O,inactive,
COc1ccc(C)cc1N,inactive,
CCOC(=O)CCC(=O)OCC,inactive,
Cc1cc(NC(=O)C(=O)O)cc(C)c1Oc1ccc(O)c2c1CCC2,inactive,
O=c1[nH]cc(F)c(=O)[nH]1,inactive,
CC(=O)OCCOCCOCCOC(C)=O,inactive,
CCCCCCC(=O)OCC,inactive,
CC(C)c1ccc(C(=O)N=C(N)N)cc1S(C)(=O)=O,,0.264 µM (active)
CC1(C)NC(=O)NC1=O,inactive,
Nc1ccc(S(=O)(=O)c2ccc(N)cc2)cc1,inactive,
C[C@]12C=CC(=O)C=C1CC[C@@H]1[C@@H]2C(=O)C[C@@]2(C)[C@H]1CC[C@]2(O)C(=O)CO,inactive,
CCCCCCCCCCO,inactive,

# Read-out: ABC Transporter (ABCB1), ABCB1 (gene 5243)
# Experiment: LTEA_HepaRG_ABCB1: Life Technologies and Expression Analysis (LTEA) Assay for ABC Transporter (ABCB1) using HepaRG (AID 2283460)
# Conditions: mRNA level, 48 h; actives raise or lower the signal
# Summary of the method: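 Human liver HepaRG line treated 48 h with up to 100 uM compound (eight half-log points, 0.5% DMSO); ABCB1 mRNA change fitted bidirectionally against DMSO controls.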
SMILES,outcome,AC50
Cc1nc(C)nc(N2C[C@@H](C)N(c3ccnc([C@@H](C)O)n3)[C@@H](C)C2)n1,inactive,
O=C(O)Cc1ccccc1Nc1c(Cl)cccc1Cl,,6.67 µM (active)
NCCO,inactive,
COc1ccc(S(=O)(=O)N2C(=O)[C@@](c3ccccc3OC)(N3C[C@H](O)C[C@H]3C(=O)N(C)C)c3cc(Cl)ccc32)c(OC)c1,inactive,
O=C(O)CCCCC(=O)O,inactive,
Cc1ccc(C)c(O)c1C,inactive,
Cc1ccc(C(C)C)c(O)c1,inactive,
Nc1nc(N)c2nc(CNc3ccc(C(=O)N[C@@H](CCC(=O)O)C(=O)O)cc3)cnc2n1,inactive,
CN1CCCC1=O,inactive,
Oc1ccc2ccccc2c1N=Nc1ccccc1,inactive,
CN1CCN(Cc2cc(-c3ccc4[nH]c(=O)oc4c3)co2)[C@@H](c2ccc(F)cc2)C1,inactive,
CCCCC(CC)COC(=O)CC(C(=O)OCC(CC)CCCC)S(=O)(=O)O (stereo not drawn),,89.9 µM (active)
NS(=O)(=O)c1cc2c(cc1Cl)NCNS2(=O)=O,inactive,
CC(=O)C(C)=CC1C(C)=CCCC1(C)C (stereo not drawn),inactive,
CCNc1cccc(C)c1,inactive,
Cc1cccc([N+](=O)[O-])c1C,inactive,
NCC1(Cc2noc(=O)[nH]2)CCCCC1,inactive,
Cc1oc(-c2ccccc2)nc1CCOc1cccc2c1ccn2CCC(=O)O,,81.3 µM (active)
COc1ccc(C)cc1N,inactive,
CCOC(=O)CCC(=O)OCC,inactive,
Cc1cc(NC(=O)C(=O)O)cc(C)c1Oc1ccc(O)c2c1CCC2,inactive,
O=c1[nH]cc(F)c(=O)[nH]1,inactive,
CC(=O)OCCOCCOCCOC(C)=O,inactive,
CCCCCCC(=O)OCC,inactive,
CC(C)c1ccc(C(=O)N=C(N)N)cc1S(C)(=O)=O,,8.32 µM (active)
CC1(C)NC(=O)NC1=O,inactive,
Nc1ccc(S(=O)(=O)c2ccc(N)cc2)cc1,inactive,
C[C@]12C=CC(=O)C=C1CC[C@@H]1[C@@H]2C(=O)C[C@@]2(C)[C@H]1CC[C@]2(O)C(=O)CO,,50 µM (active)
CCCCCCCCCCO,inactive,

# Read-out: growth arrest and DNA damage 45 (GADD45B), GADD45B (gene 4616)
# Experiment: LTEA_HepaRG_GADD45B: Life Technologies and Expression Analysis (LTEA) Assay for growth arrest and DNA damage 45 (GADD45B) using HepaRG (AID 2283461)
# Conditions: mRNA level, 48 h; actives raise or lower the signal
# Summary of the method: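 Differentiated HepaRG cells, plated 48 h then switched to serum-free induction medium, were exposed 48 h in duplicate to eight half-log concentrations from 100 uM in 0.5% DMSO; mRNA quantified by qRT-PCR, normalized to ACTB/GAPDH/POLR2A, bidirectional fit versus DMSO.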
SMILES,outcome,AC50
Cc1nc(C)nc(N2C[C@@H](C)N(c3ccnc([C@@H](C)O)n3)[C@@H](C)C2)n1,inactive,
O=C(O)Cc1ccccc1Nc1c(Cl)cccc1Cl,inactive,
NCCO,inactive,
COc1ccc(S(=O)(=O)N2C(=O)[C@@](c3ccccc3OC)(N3C[C@H](O)C[C@H]3C(=O)N(C)C)c3cc(Cl)ccc32)c(OC)c1,inactive,
O=C(O)CCCCC(=O)O,inactive,
Cc1ccc(C)c(O)c1C,inactive,
Cc1ccc(C(C)C)c(O)c1,inactive,
Nc1nc(N)c2nc(CNc3ccc(C(=O)N[C@@H](CCC(=O)O)C(=O)O)cc3)cnc2n1,inactive,
CN1CCCC1=O,inactive,
Oc1ccc2ccccc2c1N=Nc1ccccc1,,31 µM (active)
CN1CCN(Cc2cc(-c3ccc4[nH]c(=O)oc4c3)co2)[C@@H](c2ccc(F)cc2)C1,inactive,
CCCCC(CC)COC(=O)CC(C(=O)OCC(CC)CCCC)S(=O)(=O)O (stereo not drawn),,82.2 µM (active)
NS(=O)(=O)c1cc2c(cc1Cl)NCNS2(=O)=O,inactive,
CC(=O)C(C)=CC1C(C)=CCCC1(C)C (stereo not drawn),inactive,
CCNc1cccc(C)c1,inactive,
Cc1cccc([N+](=O)[O-])c1C,inactive,
NCC1(Cc2noc(=O)[nH]2)CCCCC1,inactive,
Cc1oc(-c2ccccc2)nc1CCOc1cccc2c1ccn2CCC(=O)O,,75.8 µM (active)
COc1ccc(C)cc1N,inactive,
CCOC(=O)CCC(=O)OCC,inactive,
Cc1cc(NC(=O)C(=O)O)cc(C)c1Oc1ccc(O)c2c1CCC2,inactive,
O=c1[nH]cc(F)c(=O)[nH]1,inactive,
CC(=O)OCCOCCOCCOC(C)=O,inactive,
CCCCCCC(=O)OCC,inactive,
CC(C)c1ccc(C(=O)N=C(N)N)cc1S(C)(=O)=O,inactive,
CC1(C)NC(=O)NC1=O,inactive,
Nc1ccc(S(=O)(=O)c2ccc(N)cc2)cc1,inactive,
C[C@]12C=CC(=O)C=C1CC[C@@H]1[C@@H]2C(=O)C[C@@]2(C)[C@H]1CC[C@]2(O)C(=O)CO,inactive,
CCCCCCCCCCO,inactive,
